{"source": "the antibiotic and cytotoxicity screens of Wong et al. (2023)", "note": "About 500 (1.3%) of roughly 39,000 compounds were called active. Shown is part of a subset that was picked to be rich in actives."}
{"system": "S. aureus RN4220", "test": "growth inhibition call (relative growth <= 0.2)", "details": "50 µM"}
{"smiles": "Cc1noc(C)c1S(=O)(=O)Nc1cccc2c1O[C@@H](CN(C)Cc1ccc(C(=O)O)cc1)[C@@H](C)CN([C@H](C)CO)C2=O", "growth inhibition call": "inactive"}
{"smiles": "C[C@H]1CN([C@@H](C)CO)C(=O)CCCn2nncc2CO[C@@H]1CN(C)C(=O)Nc1cccc(C(F)(F)F)c1", "growth inhibition call": "inactive"}
{"smiles": "C[C@H](CO)N1C[C@H](C)[C@@H](CN(C)CC2CCCCC2)Oc2ccc(NC(=O)Cn3cnnn3)cc2C1=O", "growth inhibition call": "inactive"}
{"smiles": "COCCNC(=O)c1cn(C)nc1OC", "growth inhibition call": "inactive"}
{"smiles": "C[C@H]1CN([C@@H](C)CO)C(=O)c2cccc(NC(=O)Nc3ccc(C(F)(F)F)cc3)c2O[C@@H]1CN(C)CC1CCCCC1", "growth inhibition call": "inactive"}
{"smiles": "C[C@@H]1CN([C@H](C)CO)C(=O)c2cc(NC(=O)Nc3ccc(F)cc3)ccc2O[C@@H](C)CCCCO[C@H]1CN(C)Cc1ccccc1", "growth inhibition call": "inactive"}
{"smiles": "Cc1cc(C(=O)O)n[nH]1", "growth inhibition call": "inactive"}
{"smiles": "CCn1cc(C(=O)O)c(=O)c2cc(F)c(N3CCNCC3)nc21", "growth inhibition call": "inactive"}
{"smiles": "CC[C@@H]1OC(=O)[C@H](C)[C@@H](O[C@H]2C[C@@](C)(OC)[C@@H](O)[C@H](C)O2)[C@H](C)[C@@H](O[C@@H]2O[C@H](C)C[C@H](N(C)C)[C@H]2O)[C@](C)(O)C[C@@H](C)/C(=N\\OCOCCOC)[C@H](C)[C@@H](O)[C@]1(C)O", "growth inhibition call": "active"}
{"smiles": "C[C@@H]1CN([C@@H](C)CO)C(=O)c2cc(NS(=O)(=O)c3cn(C)cn3)ccc2O[C@@H](C)CCCCO[C@@H]1CN(C)C(=O)Nc1ccc(C(F)(F)F)cc1", "growth inhibition call": "active"}
{"smiles": "O=C1CN(N=Cc2ccc(-c3ccc([N+](=O)[O-])cc3)o2)C(=O)[N-]1.[Na+]", "growth inhibition call": "inactive"}
{"smiles": "COc1cccc(C#Cc2cnc3c(c2)C(=O)N([C@@H](C)CO)C[C@@H](C)[C@@H](CN(C)C(=O)C2CCOCC2)O3)c1", "growth inhibition call": "inactive"}
{"smiles": "C[C@H]1CN([C@@H](C)CO)C(=O)c2cc(NC(=O)Nc3ccc(C(F)(F)F)cc3)ccc2O[C@@H]1CN(C)Cc1ccccc1", "growth inhibition call": "inactive"}
{"smiles": "C[C@@H]1CCCCO[C@H](CN(C)S(=O)(=O)c2ccccc2)[C@@H](C)CN([C@@H](C)CO)C(=O)c2cc(NC(=O)Nc3ccccc3)ccc2O1", "growth inhibition call": "inactive"}
{"smiles": "O=C(C[C@@H]1CC[C@@H]2[C@H](COC[C@H](O)CN2C(=O)Nc2ccc(Cl)cc2)O1)NCCc1ccncc1", "growth inhibition call": "inactive"}
{"smiles": "COc1ccccc1CNC(=O)C[C@@H]1CC[C@@H]2[C@H](COC[C@@H](O)CN2C(=O)Nc2ccc(Cl)cc2)O1", "growth inhibition call": "active"}
{"smiles": "O=C1O[C@H](CO)[C@@H](O)[C@H](O)[C@H]1O", "growth inhibition call": "inactive"}
{"smiles": "Nc1nnnn1-c1ccccc1", "growth inhibition call": "active"}
{"smiles": "CC(C)=CCCC1(C)C=Cc2c(O)c3c(c(CC=C(C)C)c2O1)OC12C(=CCCC1C(C)(C)OC2(CC=C(C)C(=O)O)C(=O)O)C3=O", "note": "(stereo unspecified)", "growth inhibition call": "active"}
{"smiles": "C[C@H](CO)N1C[C@H](C)[C@@H](CN(C)Cc2ccc(-c3ccccc3)cc2)Oc2c(NC(=O)c3ccncc3)cccc2C1=O", "growth inhibition call": "inactive"}
{"smiles": "Nc1ccc(O)cc1", "growth inhibition call": "inactive"}
{"smiles": "O=C(NCC(=O)N1CC[C@H](N[C@H]2CC[C@@](O)(c3ccc(-c4ncccn4)cn3)CC2)C1)c1cccc(C(F)(F)F)c1", "growth inhibition call": "inactive"}
{"smiles": "O=C(C[C@H]1CC=CCCC(=O)OCCNC1=O)NCCO", "growth inhibition call": "inactive"}
{"smiles": "C[C@H]1CCCCO[C@@H](CN(C)C(=O)Nc2ccc3c(c2)OCO3)[C@@H](C)CN([C@@H](C)CO)C(=O)c2cc(NS(=O)(=O)c3ccccc3)ccc2O1", "growth inhibition call": "inactive"}
{"smiles": "Cc1ccc(S[C@]2(C(=O)NC3CC3)CC(=O)N(Cc3ccccc3C(F)(F)F)[C@@H]2c2ccc(CO)cc2I)cc1", "growth inhibition call": "inactive"}
{"smiles": "C[C@H](CO)N1C[C@H](C)[C@H](CN(C)S(=O)(=O)c2ccc(Cl)cc2)Oc2c(NC(=O)Nc3cccc4ccccc34)cccc2C1=O", "growth inhibition call": "inactive"}
{"smiles": "C[C@H]1CCCCO[C@H](CN(C)C(=O)Nc2ccc(F)cc2)[C@@H](C)CN([C@@H](C)CO)C(=O)c2cc(NC(=O)Nc3cccc4ccccc34)ccc2O1", "growth inhibition call": "inactive"}
{"smiles": "Cc1ccc(S(=O)(=O)N2CCN(CC(=O)N/N=C/c3ccccn3)CC2)cc1", "growth inhibition call": "inactive"}
{"smiles": "CS(=O)(=O)CCOC(=O)C1=CC(CCCO)=C[C@@H](c2ccc(CN3CCCC3)cc2)N(Cc2sc3ccccc3c2Cl)C=C1C(=O)OCCS(C)(=O)=O", "growth inhibition call": "active"}
{"smiles": "C[N+](C)(CCOc1ccccc1)Cc1ccccc1.O=C(O)c1cc2ccccc2c(Br)c1O", "growth inhibition call": "inactive"}
{"smiles": "C[C@@H]1CCCCO[C@@H](CN(C)Cc2ccncc2)[C@H](C)CN([C@H](C)CO)C(=O)c2cc(NC(=O)CCC(F)(F)F)ccc2O1", "growth inhibition call": "inactive"}
{"smiles": "CN(C)CCC=C1c2ccccc2COc2ccc(CC(=O)O)cc21.Cl", "growth inhibition call": "active"}
{"smiles": "COC(=O)c1c(C)c2c(c(C)c1O)OC(=O)c1c(C)c(Cl)c(O)c(Cl)c1O2", "growth inhibition call": "active"}
{"smiles": "C[C@H](CO)N1C[C@H](C)[C@H](CN(C)Cc2ccc(Cl)c(Cl)c2)Oc2ccc(NC(=O)Nc3ccc(F)cc3)cc2CC1=O", "growth inhibition call": "inactive"}
{"smiles": "C[C@H](CO)N1C[C@H](C)[C@H](CN(C)S(=O)(=O)c2cccc(F)c2)Oc2ncc(C#CCN(C)C)cc2C1=O", "growth inhibition call": "inactive"}
{"smiles": "OC1OC(c2ccc(Cl)c(Cc3ccc(OC4CCOC4)cc3)c2)C(O)C(O)C1O", "note": "(stereo unspecified)", "growth inhibition call": "inactive"}
{"smiles": "C[C@@H]1CN([C@@H](C)CO)S(=O)(=O)c2ccc(-c3cccc(C#N)c3)cc2O[C@H]1CN(C)C(=O)c1cccnc1", "growth inhibition call": "inactive"}
{"smiles": "C[C@@H]1CN([C@H](C)CO)C(=O)c2cccc(NS(C)(=O)=O)c2O[C@H]1CN(C)C(=O)Nc1ccc(C(F)(F)F)cc1", "growth inhibition call": "inactive"}
{"smiles": "O=c1[nH]c(=O)n([C@@H]2C[C@@H](O)[C@@H](CO)O2)cc1F", "growth inhibition call": "active"}
{"smiles": "C[N+](C)(C)CCCCNC(=O)[C@H]1C[C@H]2C(=O)N[C@@H](CCCC[N+](C)(C)C)C(=O)N2[C@H]1c1ccc(O)cc1", "growth inhibition call": "inactive"}
{"smiles": "COc1ccc(CNC(=O)C[C@H]2CC[C@@H]3[C@@H](COc4ccc(NC(=O)C(C)C)cc4C(=O)N3C)O2)cc1", "growth inhibition call": "inactive"}
